Screens deposited in PubChem BioAssay by National Center for Advancing Translational Sciences (NCATS).
uPA generation: inhibitors of cell surface uPA generation. cell surface uPA generation assay, qHTS. Potency, µM (top dose mostly 38.3 µM), inactives show at the top dose activity change, negative = inhibition, most hits filed as inhibitors. 0.31% of 330,000 active. AID 540303; active means well fitted inhibition curve with a large enough effect; inconclusive means small, poorly fitted or top-dose-only effect; inactive means no such curve, though single readings can be large or run the other way; tested in mouse RAW 264.7 cells; further: potency means the concentration at half of the fitted maximal effect; on the % scale 0 is the no-effect control and ±100 the full control effect; nearly all actives have a fitted effect of over 55% in size
PTAP TSG101 blk: blocks PTAP/TSG101 interaction to inhibit HIV-1 budding | Fluorescence polarization, FITC-PTAP peptide / Tsg101 binding | Potency, µM (titrated, usually from 115 µM), without a hit: at the top dose activity change, negative = inhibition, actives largely listed as inhibitors | Q99816 | 340,000 tested, under 10 active; active means well fitted inhibition curve with a large enough effect in the main read-out, with a control signal flat, not every such curve was filed as active; inconclusive means small, poorly fitted or top-dose-only effect, or effect the other way, or a change in a side signal; inactive means no such curve, though single readings can be large or run the other way; further: potency means the concentration at half of the fitted maximal effect; % of control where 0% means no effect
Target sequence (Q99816 whole entry, looked up): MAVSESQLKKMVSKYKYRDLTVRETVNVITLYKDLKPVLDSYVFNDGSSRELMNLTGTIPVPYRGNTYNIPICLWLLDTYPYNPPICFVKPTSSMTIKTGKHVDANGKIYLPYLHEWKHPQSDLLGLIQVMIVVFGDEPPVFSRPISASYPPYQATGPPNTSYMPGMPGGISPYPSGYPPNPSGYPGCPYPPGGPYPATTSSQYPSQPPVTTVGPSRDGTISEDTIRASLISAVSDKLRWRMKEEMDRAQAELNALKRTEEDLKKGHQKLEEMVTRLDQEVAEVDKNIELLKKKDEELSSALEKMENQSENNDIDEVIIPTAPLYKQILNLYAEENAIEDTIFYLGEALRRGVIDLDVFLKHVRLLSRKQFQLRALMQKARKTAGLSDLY
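Compounds were pin-transferred onto Tsg101 binding domain (10 uM final) in HEPES pH 7.5 buffer, then FITC-PTAP peptide was added at 50 nM final. After 20 min at RT, polarization reported peptide displacement across a qHTS concentration series.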
TSHR antagonist: antagonists of human thyroid stimulating hormone receptor; 0.2% of 330,000 active; P16473; activity change, negative = inhibition, % at 11.5 µM; AID 504810; TSHR-expressing cells, TSH-stimulated cAMP HTRF, 2 h; stronger effect = lower value;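 active means activity change below a set negative limit, meaning inhibition stronger than a set level, cut at about -70% in these data; inconclusive means activity change between two set negative limits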; further: on the % scale 0 is the no-effect control and ±100 the full control effect
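Antagonism was scored as loss of TSH-driven cAMP in TSHR cells, stimulated with 4nM TSH (EC80) for 2 hours at 37 deg C and detected by homogeneous HTRF competition immunoassay.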
PLK1 PBD block: blocks phosphopeptide binding to human PLK1 polo-box domain; P53350; 2.8% of 360,000 active; Potency, µM, for inactives: max response, negative = inhibition, actives largely listed as inhibitors; Plk1 PBD binding of FITC phosphopeptide, fluorescence polarization; further: potency means the concentration at half of the fitted maximal effect; series mostly up to about 57 µM; on the % scale 0 is the no-effect control and ±100 the full control effect; nearly all actives have a fitted effect of over 65% in size
VDR inh: inhibitors of human vitamin D receptor; P11473; VDR-SRC2-3 peptide fluorescence polarization, 2 h; Potency, µM, for the others: max response, negative = inhibition, usual class: inhibitors; 0.93% of 400,000 active; AID 504847; further: potency means the concentration at half of the fitted maximal effect; on the % scale 0 is the no-effect control and ±100 the full control effect
Target sequence (P11473 whole entry, looked up): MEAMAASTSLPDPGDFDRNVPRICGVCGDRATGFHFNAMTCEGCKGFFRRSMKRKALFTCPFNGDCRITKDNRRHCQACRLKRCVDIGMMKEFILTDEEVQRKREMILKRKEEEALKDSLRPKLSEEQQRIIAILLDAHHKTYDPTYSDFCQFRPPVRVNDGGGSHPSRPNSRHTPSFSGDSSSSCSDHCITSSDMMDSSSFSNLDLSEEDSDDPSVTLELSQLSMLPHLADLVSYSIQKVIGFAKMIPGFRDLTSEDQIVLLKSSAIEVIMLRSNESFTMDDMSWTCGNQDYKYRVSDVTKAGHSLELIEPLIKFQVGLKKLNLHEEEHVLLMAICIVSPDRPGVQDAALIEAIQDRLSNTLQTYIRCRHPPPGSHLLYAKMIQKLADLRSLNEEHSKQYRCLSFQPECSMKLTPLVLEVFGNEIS
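Fluorescence polarization assay of small-molecule disruption of VDR binding to coregulator peptide SRC2-3. Compounds and controls pin-transferred, then read after 2 h incubation at ambient room temperature.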
VDR confirm: inhibits human vitamin D receptor, primary hit validation. shares compounds with VDR inh. VDR-coactivator inhibition assay, qHTS confirmation. Potency, µM, usual class: inhibitors. 89% of 840 active. AID 602199; further: potency means the concentration at half of the fitted maximal effect
VDR FP fluor: VDR (human) coactivator binding inhibition, fluorescein polarization; VDR-coactivator binding, fluorescein fluorescence polarization; shares compounds with VDR inh; 48% of 840 active; AID 602200; Potency, µM (top dose mostly 57.1 µM), without a hit: top-dose activity change, negative = inhibition, actives largely listed as inhibitors; further: potency means the concentration at half of the fitted maximal effect
VDR bla: confirmation of human vitamin D receptor inhibitors in reporter cells | 23% of 840 active | shares compounds with VDR inh | Potency, µM (titrated, usually from 46.1 µM), for inactives: top-dose activity change, negative = inhibition, usual class: inhibitors | VDR beta-lactamase reporter cells, FRET ratio; cells co-treated with VDR agonist LG190178; further: potency means the concentration at half of the fitted maximal effect; on the % scale 0 is the no-effect control and ±100 the full control effect
VDR cytotox: counter-screen for vitamin D receptor inhibitors: cytotoxicity; Potency, µM (top dose mostly 48.3 µM), without a hit: at the top dose activity change, negative = cytotoxicity, most hits filed as cytotoxic; 18% of 840 active; shares compounds with VDR inh; AID 602204; cytotoxicity counter-screen, cell viability, qHTS;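 further: potency means the concentration at half of the fitted maximal effect; plate controls were DMSO for no effect and high-concentration cycloheximide for full effect; nearly all actives have a fitted effect of over 75% in size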
TbPYK inh: Trypanosoma brucei pyruvate kinase inhibition, cherry-pick confirmation. shares compounds with PLK1 PBD block. recombinant TbPYK, Kinase-Glo ATP luminescence. Potency, µM (doses to about 76.9 µM), for inactives: top-dose activity change, negative = inhibition, actives largely listed as inhibitors. 67% of 890 active. AID 720569; further: potency means the concentration at half of the fitted maximal effect; on the % scale 0 is the no-effect control and ±100 the full control effect; nearly all actives have a fitted effect of over 70% in size
TbPYK ADP-Glo: TbPYK inhibition, orthogonal confirmation; recombinant TbPYK, ADP-Glo luminescence, 60 min; Potency, µM (doses to about 76.9 µM), without a hit: at the top dose activity change, negative = inhibition, hits mostly inhibitors; 62% of 890 active; AID 720584; shares compounds with PLK1 PBD block; further: potency means the concentration at half of the fitted maximal effect; on the % scale 0 is the no-effect control and ±100 the full control effect; nearly all actives have a fitted effect of over 75% in size
* = called active by the depositor; ? = inconclusive; nt = no result shown. The list is not random: actives were taken first. Their share in the collection is about 3.1%. Unless noted, the call rests on the fitted dose curve; in most records, active means well fitted curve in the direction sought with a large enough effect; inconclusive means small, poorly fitted or top-dose-only effect, or another doubt; inactive means no such curve, though single readings can be large; an effect the other way counts as inactive or inconclusive.

SMILES | uPA generation | PTAP TSG101 blk | TSHR antagonist | PLK1 PBD block | VDR inh | VDR confirm | VDR FP fluor | VDR bla | VDR cytotox | TbPYK inh | TbPYK ADP-Glo
NS(=O)(=O)c1ccc(-c2ccc(C=C3C(=O)NC(=S)NC3=O)o2)cc1 | nt | nt | 0 | nt | nt | nt | nt | nt | nt | nt | nt
CCOC(=O)C1CCN(/C=C2/C(=O)NC(=S)N(c3cccc(OC)c3)C2=O)CC1 | 3% | 0% | 1 | -13% | -20% | nt | nt | nt | nt | nt | nt
CN1C(=O)C(=Cc2ccc(N3CCCCCC3)o2)C(=O)N(C)C1=S | 3% | ? | 5 | 62% | 19% | nt | nt | nt | nt | nt | nt
O=C(O)CCn1cc(C=C2C(=O)NC(=S)NC2=O)c(-c2cccc(Cl)c2)n1 | 5% | 3% | 3 | 4.7µM* | 25µM* | 11* | ? | 14% | 1% | 7.1µM* | ?
COc1ccc(-n2c(O)c(/C=C3\C=Nc4ccc(Br)cc43)c(=O)[nH]c2=O)c(OC)c1 | -6% | 1% | -1 | 2.1µM* | 50µM* | 17* | ? | ? | ? | nt | nt
O=[N+]([O-])c1ccc(Sc2nc3ccccc3o2)c([N+](=O)[O-])c1 | ? | nt | -71* | 5.3µM* | 25µM* | 19* | 14µM* | ? | ? | nt | nt
O=C(O)c1ccccc1-c1ccc(C=C2C(=O)N(c3ccccc3)C(=S)N(c3ccccc3)C2=O)o1 | ? | 1% | -1 | 2.7µM* | 16µM* | 3.8* | ? | 24% | 4% | 32µM* | 40µM*
O=C1NC(=O)C(=Cc2ccc(-c3cc(Cl)ccc3[N+](=O)[O-])o2)C(=O)N1 | -4% | -6% | 2 | 1.5µM* | 79µM* | 3.4* | 25% | ? | ? | 7.1µM* | 1.1µM*
CN1C(=O)C(=Cc2ccc(N(C)C)c([N+](=O)[O-])c2)C(=O)N(C)C1=O | nt | nt | 13 | nt | nt | nt | nt | nt | nt | nt | nt
C[C@H]1[C@@H](O)[C@@H](C)/C=C\C=CCC\C=C/C=C\C=C/C=C[C@@H](O[C@H]2O[C@@H](C)[C@@H](O)[C@@H](N)[C@@H]2O)C[C@@H]2O[C@@](O)(C[C@@H](O)[C@H]2C(=O)O)C[C@@H](O)[C@@H](O)CC[C@@H](O)C[C@@H](O)C[C@@H](O)CC(=O)O[C@H]1C | nt | nt | nt | nt | -1% | nt | nt | nt | nt | nt | nt
CCC1(c2ccccc2)C(=O)N(C)C(=O)N(C)C1=O | 11% | -8% | nt | -7% | -6% | nt | nt | nt | nt | nt | nt
N#CC1c2ccccc2-n2nncc2CN1Cc1cc(Cl)cc(Cl)c1 (centres undefined) | 4.5µM* | -2% | nt | ? | 20µM* | 3.4* | 2.8µM* | 10µM* | 4.1µM* | nt | nt
O=C1NC(=S)NC(=O)C1=Cc1ccc(Br)s1 | 21% | 1% | 29 | 2.1µM* | 22µM* | 4.2* | ? | ? | ? | 10µM* | 16µM*
CN1C(=O)N(C)C(=O)C2(Sc3ccccc3C2=O)C1=O | 7% | -2% | -5 | 5.3µM* | 35µM* | 3.4* | 3.5µM* | 31% | -7% | 5µM* | ?
Cc1ccc(OP2(=O)Nc3cc(C)c(C)cc3S2)cc1 (centres undefined) | -6% | 0% | nt | 1.7µM* | 7.9µM* | 6.7* | ? | 7% | -12% | nt | nt
COC(=O)COc1ccc(/C=C2\C(=O)NC(=S)N(c3ccc(C)cc3)C2=O)cc1OC | -5% | -8% | -1 | 8.4µM* | 25µM* | 6.7* | ? | 15% | 26% | ? | ?
CN(C)c1ccc(C=C2C(=O)NC(=S)NC2=O)cc1[N+](=O)[O-] | 4% | -2% | -8 | 3.8µM* | 22µM* | 13* | 10µM* | 28% | -8% | 4.5µM* | 14µM*
C=CCN1C[C@H](C)N([C@H](c2ccc(C(=O)N(CC)CC)cc2)c2cccc(O)c2)C[C@H]1C | nt | nt | nt | nt | 11% | nt | nt | nt | nt | nt | nt
CCCC[C@@H](C)[C@@H](OC(=O)C[C@@H](CC(=O)O)C(=O)O)[C@H](C[C@@H](C)C[C@H](O)CCCC[C@@H](O)C[C@H](O)[C@H](C)N)OC(=O)C[C@H](CC(=O)O)C(=O)O | nt | nt | nt | nt | 12% | nt | nt | nt | nt | nt | nt
NS(=O)(=O)c1ccc(-c2ccc(C=C3C(=O)NC(=O)NC3=O)o2)cc1 | 1% | -4% | -11 | 2.7µM* | 45µM* | ? | ? | 6% | -9% | 1.8µM* | 6.3µM*
CC(C)Nc1ccc(Nc2ccccc2)cc1 | ? | 0% | 3 | ? | 40µM* | ? | 7.1µM* | ? | ? | 5µM* | 16µM*
O=c1[nH]c(=O)n(Cc2ccccc2)c(O)c1/C=C1\C=Nc2ccccc21 | 4% | -6% | 14 | ? | -10% | nt | nt | nt | nt | nt | nt
COC(=O)[C@@H]1[C@@H]2C[C@H]3c4[nH]c5cc(OC)ccc5c4CCN3C[C@@H]2C[C@H](OC(=O)/C=C\c2cc(OC)c(OC)c(OC)c2)[C@H]1OC | nt | nt | nt | nt | 5% | nt | nt | nt | nt | nt | nt
O=C(/C=C\c1ccc(Cl)cc1)N[C@@]12CCC(=O)[C@@H]3Oc4c(O)ccc5c4[C@@]31CCN(CC1CC1)[C@@H]2C5 | nt | nt | nt | nt | 13% | nt | nt | nt | nt | nt | nt
CC(=O)OC1C(=O)[C@]2(C)C(O)CC3OC[C@]3(OC(C)=O)C2[C@@H](OC(=O)c2ccccc2)[C@]2(O)CC(O)C(C)=C1C2(C)C (some centres undefined) | nt | nt | nt | nt | 13% | nt | nt | nt | nt | nt | nt
CN1C(=O)NC(=O)/C(=C/c2ccc([N+](=O)[O-])s2)C1=O | -2% | -5% | -3 | 2.7µM* | 45µM* | 8.4* | ? | 11% | ? | 5µM* | 11µM*
CCCCn1c(NC(=O)c2ccc(Br)o2)c(C(=O)OCC)c2nc3ccccc3nc21 | -2% | -4% | 1 | ? | ? | 2.5* | 1.4µM* | ? | ? | nt | nt
